Reference: PubChem BioAssay AID1159580 (chemical genetic matrix, 2015)
The campaign covered roughly 5,500 compounds. About 2,000 (36%) were called active. About 18% were inconclusive and are not listed. Rule as the data show it: active = normalized growth mostly below about 0.91 (no sharp cut-off); inconclusive = no clear call, values can overlap the other calls; inactive = mostly above about 0.92. The list shows a part of the results.

Experiment: chemical genetic growth profiling, strain panel (AID 1159580);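 also: tested at 20 µM; growth read once vehicle control cultures reached saturation at 30 °C; 1 = growth at the plate median or of vehicle wells; lower values mean less growth of the strain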
Conditions: growth OD

Measured: normalized growth

COP(=S)(OC)Oc1ccc([N+](=O)[O-])cc1
active: S. cerevisiae deletion strains, locus YOR270C, strain vph1, stronger effect = lower value 0.658
inactive: S. cerevisiae deletion strains, locus YJR075W, strain HOC1, stronger effect = lower value 0.993 | S. cerevisiae deletion strains, locus YKL009W, strain mrt4, stronger effect = lower value 0.962 | S. cerevisiae deletion strains, locus YKL068W, stronger effect = lower value 0.987 | S. cerevisiae deletion strains, locus YKL085W, strain MDH1 (second series), stronger effect = lower value 0.978 | S. cerevisiae deletion strains, locus YKL085W, strain MDH1, stronger effect = lower value 0.978 | S. cerevisiae deletion strains, locus YKL160W, strain elf1, stronger effect = lower value 0.993 | S. cerevisiae deletion strains, locus YKL190W, strain CNB1, stronger effect = lower value 0.975 | S. cerevisiae deletion strains, locus YKR001C, strain vps1, stronger effect = lower value 0.982 | S. cerevisiae deletion strains, locus YKR026C, strain gcn3, stronger effect = lower value 0.995 | S. cerevisiae deletion strains, locus YKR091W, strain srl3, stronger effect = lower value 0.992 | S. cerevisiae deletion strains, locus YLL001W, strain dnm1, stronger effect = lower value 0.995 | S. cerevisiae deletion strains, locus YLL026W, stronger effect = lower value 0.993 | S. cerevisiae deletion strains, locus YLL041C, strain sdh2, stronger effect = lower value 1 | S. cerevisiae deletion strains, locus YLR027C, strain aat2, stronger effect = lower value 0.998 | S. cerevisiae deletion strains, locus YLR039C, strain RIC1, stronger effect = lower value 0.877 | S. cerevisiae deletion strains, locus YLR058C, strain SHM2, stronger effect = lower value 0.975 | S. cerevisiae deletion strains, locus YLR102C, strain apc9, stronger effect = lower value 0.974 | S. cerevisiae deletion strains, locus YLR113W, strain HOG1, stronger effect = lower value 0.916 | S. cerevisiae deletion strains, locus YLR221C, strain rsa3, stronger effect = lower value 0.974 | S. cerevisiae deletion strains, locus YLR258W, strain gsy2, stronger effect = lower value 0.99 | S. cerevisiae deletion strains, locus YLR262C, strain YPT6 (second series), stronger effect = lower value 0.927 | S. cerevisiae deletion strains, locus YLR262C, strain YPT6, stronger effect = lower value 0.915 | S. cerevisiae deletion strains, locus YLR268W, strain sec22, stronger effect = lower value 0.993 | S. cerevisiae deletion strains, locus YLR320W, strain mms22, stronger effect = lower value 0.944 | S. cerevisiae deletion strains, locus YLR330W, strain CHS5, stronger effect = lower value 0.989 | S. cerevisiae deletion strains, locus YLR342W, strain FKS1 (second series), stronger effect = lower value 0.998 | S. cerevisiae deletion strains, locus YLR342W, strain FKS1, stronger effect = lower value 0.981 | S. cerevisiae deletion strains, locus YLR357W, strain rsc2, stronger effect = lower value 1 | S. cerevisiae deletion strains, locus YLR370C, strain arc18, stronger effect = lower value 0.991 | S. cerevisiae deletion strains, locus YLR371W, strain rom2, stronger effect = lower value 0.975 | S. cerevisiae deletion strains, locus YLR384C, strain iki3, stronger effect = lower value 0.971 | S. cerevisiae deletion strains, locus YLR418C, strain cdc73, stronger effect = lower value 0.991 | S. cerevisiae deletion strains, locus YML016C, strain PPZ1, stronger effect = lower value 0.951 | S. cerevisiae deletion strains, locus YML032C, strain rad52, stronger effect = lower value 0.981 | S. cerevisiae deletion strains, locus YML120C, strain ndi1, stronger effect = lower value 1 | S. cerevisiae deletion strains, locus YML124C, strain tub3, stronger effect = lower value 0.99 | S. cerevisiae deletion strains, locus YMR058W, strain fet3, stronger effect = lower value 1 | S. cerevisiae deletion strains, locus YMR078C, strain ctf18, stronger effect = lower value 0.974 | S. cerevisiae deletion strains, locus YMR125W, strain sto1, stronger effect = lower value 0.995 | S. cerevisiae deletion strains, locus YMR129W, stronger effect = lower value 0.991 | S. cerevisiae deletion strains, locus YMR205C, strain PFK2, stronger effect = lower value 0.97 | S. cerevisiae deletion strains, locus YMR223W, strain ubp8, stronger effect = lower value 0.99 | S. cerevisiae deletion strains, locus YMR231W, strain pep5, stronger effect = lower value 0.978 | S. cerevisiae deletion strains, locus YMR263W, strain SAP30, stronger effect = lower value 0.985 | S. cerevisiae deletion strains, locus YMR307W, strain GAS1, stronger effect = lower value 1.03 | S. cerevisiae deletion strains, locus YNL067W, strain RPL9B, stronger effect = lower value 0.984 | S. cerevisiae deletion strains, locus YNL071W, strain lat1, stronger effect = lower value 0.934 | S. cerevisiae deletion strains, locus YNL128W, strain TEP1, stronger effect = lower value 0.96 | S. cerevisiae deletion strains, locus YNL153C, strain GIM3, stronger effect = lower value 0.998 | S. cerevisiae deletion strains, locus YNL183C, strain NPR1, stronger effect = lower value 0.954 | S. cerevisiae deletion strains, locus YNL209W, strain ssb2, stronger effect = lower value 0.993 | S. cerevisiae deletion strains, locus YNL233W, strain BNI4, stronger effect = lower value 0.977 | S. cerevisiae deletion strains, locus YNL248C, strain rpa49, stronger effect = lower value 0.983 | S. cerevisiae deletion strains, locus YNL250W, strain rad50, stronger effect = lower value 0.981 | S. cerevisiae deletion strains, locus YNL271C, strain bni1, stronger effect = lower value 0.98 | S. cerevisiae deletion strains, locus YNL298W, strain CLA4, stronger effect = lower value 0.977 | S. cerevisiae deletion strains, locus YNL307C, strain MCK1, stronger effect = lower value 0.984 | S. cerevisiae deletion strains, locus YNL322C, strain KRE1 (second series), stronger effect = lower value 0.99 | S. cerevisiae deletion strains, locus YNL322C, strain KRE1, stronger effect = lower value 0.986 | S. cerevisiae deletion strains, locus YNR049C, strain mso1, stronger effect = lower value 1.01 | S. cerevisiae deletion strains, locus YNR052C, strain pop2, stronger effect = lower value 0.984 | S. cerevisiae deletion strains, locus YOL006C, strain TOP1, stronger effect = lower value 0.885 | S. cerevisiae deletion strains, locus YOL012C, strain htz1 1.15 | S. cerevisiae deletion strains, locus YOL147C, strain pex11, stronger effect = lower value 0.994 | S. cerevisiae deletion strains, locus YOR001W, strain rrp6, stronger effect = lower value 1 | S. cerevisiae deletion strains, locus YOR061W, strain CKA2, stronger effect = lower value 0.964 | S. cerevisiae deletion strains, locus YOR069W, strain VPS5, stronger effect = lower value 0.994 | S. cerevisiae deletion strains, locus YOR070C, strain gyp1, stronger effect = lower value 1 | S. cerevisiae deletion strains, locus YOR080W, strain dia2, stronger effect = lower value 0.984 | S. cerevisiae deletion strains, locus YOR083W, strain WHI5, stronger effect = lower value 0.987 | S. cerevisiae deletion strains, locus YOR106W, strain vam3, stronger effect = lower value 0.947 | S. cerevisiae deletion strains, locus YOR136W, strain idh2, stronger effect = lower value 0.997 | S. cerevisiae deletion strains, locus YOR144C, strain elg1, stronger effect = lower value 0.987 | S. cerevisiae deletion strains, locus YOR184W, strain ser1, stronger effect = lower value 0.984 | S. cerevisiae deletion strains, locus YOR231W, strain MKK1, stronger effect = lower value 1 | S. cerevisiae deletion strains, locus YOR265W, strain rbl2, stronger effect = lower value 1.01 | S. cerevisiae deletion strains, locus YOR290C, strain snf2, stronger effect = lower value 0.997 | S. cerevisiae deletion strains, locus YOR316C, strain cot1, stronger effect = lower value 0.967 | S. cerevisiae deletion strains, locus YPL051W, strain arl3, stronger effect = lower value 1.01 | S. cerevisiae deletion strains, locus YPL055C, strain LGE1, stronger effect = lower value 0.964 | S. cerevisiae deletion strains, locus YPL078C, strain atp4, stronger effect = lower value 0.999 | S. cerevisiae deletion strains, locus YPL106C, strain sse1, stronger effect = lower value 0.984 | S. cerevisiae deletion strains, locus YPL240C, strain hsp82, stronger effect = lower value 0.999 | S. cerevisiae deletion strains, locus YPL241C, strain CIN2, stronger effect = lower value 0.985 | S. cerevisiae deletion strains, locus YPL256C, strain CLN2, stronger effect = lower value 1.01 | S. cerevisiae deletion strains, locus YPR119W, strain clb2, stronger effect = lower value 0.983 | S. cerevisiae deletion strains, locus YPR141C, strain kar3, stronger effect = lower value 0.951 | S. cerevisiae deletion strains, locus YPR163C, strain tif3, stronger effect = lower value 0.99 | S. cerevisiae deletion strains, locus YPR167C, strain met16, stronger effect = lower value 0.984 | S. cerevisiae deletion strains, strain wtn01, stronger effect = lower value 0.977 | S. cerevisiae strains, strain wild type, stronger effect = lower value 0.985
